Measurements taken from PubChem BioAssay (NCI).
Compounds without any hit were thinned out: in the full panel of roughly 79,000, 15% have a hit. The source made the active and inactive calls. Rule as the data show it: active = growth inhibition above about 70%; inactive = the rest.

How the values were obtained:
[1] = NCI Yeast Anticancer Drug Screen. Data for the rad50 strain (AID 155);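 also: 0% = growth of vehicle-only cultures of the same strain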; settings: S. cerevisiae rad50 strain growth inhibition; at 50.0 µM; stronger effect = higher value
Procedure, shortened: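 Growth of the mutant yeast was measured after compound exposure and referenced to vehicle-treated cultures.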

[2] = NCI Yeast Anticancer Drug Screen. Data for the mec2-1 strain (AID 157); settings: S. cerevisiae mec2-1 strain, at 50.0 µM, stronger effect = higher value
Procedure, shortened: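 Cells of the genetically defined mec2-1 yeast strain are incubated with test compound. Inhibition of growth is calculated against vehicle-treated controls.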

[3] = NCI Yeast Anticancer Drug Screen. Data for the sgs1 mgt1 strain (AID 161);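 also: 0% = growth of cultures given vehicle only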; settings: S. cerevisiae sgs1 mgt1 strain, at 50.0 µM, stronger effect = higher value
Procedure, shortened: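 Mutant yeast exposed to compound; growth scored against vehicle-only wells.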

[4] = NCI Yeast Anticancer Drug Screen. Data for the cln2 rad14 strain (AID 165);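 also: 0% = growth equal to vehicle treated cultures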; settings: S. cerevisiae cln2 rad14 strain, at 50.0 µM, stronger effect = higher value
Procedure, shortened: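 The screen exposed genetically defined yeast (cln2 rad14) to test compounds and scored growth inhibition relative to vehicle-treated controls.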

[5] = NCI Yeast Anticancer Drug Screen. Data for the bub3 strain (AID 167); settings: S. cerevisiae bub3 mutant strain, at 50.0 µM, stronger effect = higher value
Procedure, shortened: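 Whole-cell yeast assay. The mutant strain was incubated with compounds, and growth inhibition was determined by comparison with vehicle-treated cells.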

[6] = NCI Yeast Anticancer Drug Screen. Data for the mlh1 rad18 strain (AID 175); settings: S. cerevisiae mlh1 rad18 strain growth inhibition; at 50.0 µM; stronger effect = higher value
Procedure, shortened: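 Compound-treated yeast growth, normalised to vehicle controls. Strain bears defined DNA repair mutations.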

Measured: growth inhibition

c1ccc(-c2oc3ccc4ccccc4c3c2-c2ccc(OCCN3CCCC3)cc2)cc1
active: [1] 75.8%
inactive: [2] 58.4% | [3] 66.8% | [4] 61.2% | [5] 51.4% | [6] 61.5%

C/C(N=NS(=O)(=O)c1ccc(C)cc1)=C1\C=CC=CN1O
inactive: [1] -15.9% | [2] -14.7% | [3] -6.9% | [4] -1% | [5] -2.85% | [6] -11.9%

CCCN1CCc2c([nH]c3cc(OC)ccc23)C1C (stereo not given)
inactive: [1] 27.9% | [2] -4.15% | [3] -5.05% | [4] 1.9% | [5] 7.35% | [6] 3.2%

NC(=O)c1[nH]c(N=Nc2ccc(S(N)(=O)=O)cc2)nc1N
inactive: [1] 28.6% | [2] 13.6% | [3] 15% | [4] -5.1% | [5] -15.7% | [6] 17.9%

CCCCCCC1NC(CCCCCC)N2C(CCCCCC)N12 (stereo not given)
inactive: [1] 28.9% | [2] 16.8% | [3] -2.15% | [4] 0% | [5] 21.6% | [6] -2.7%

O=C(O)c1ccc(C(=O)c2ccccc2C(=O)O)cc1C(=O)O
inactive: [1] -8.75% | [2] 5% | [3] -44% | [4] 43.3% | [5] -23.1% | [6] -24.8%

CCCCCCCCC(O)C(O)CCCCCCCC(=O)OC (stereo not given)
inactive: [1] -15.3% | [2] 5% | [3] -4.55% | [4] -105% | [5] 30.5% | [6] -22.9%

CCN(CC)c1nc2ccccc2o1
inactive: [1] -16.9% | [2] 16% | [3] 3.7% | [4] -36.8% | [5] -19.9% | [6] -9.2%

CC1(C)[C@@H]2C[C@H]1C(Cc1cccc(C[C@H]3c4cc(-c5ccccn5)ncc4[C@H]4C[C@@H]3C4(C)C)c1)c1cc(-c3ccccn3)ncc12 (stereo not given in full)
inactive: [1] -2.2% | [2] -14.7% | [3] 4.95% | [4] -7.7% | [5] 45.2% | [6] -8.65%

Cn1c(=O)c2c(nc(Cc3ccccc3)n2CC(=O)O)n(C)c1=O
inactive: [1] 0.3% | [2] -18.1% | [3] -30.8% | [4] -6.95% | [5] -32.1% | [6] -18.9%

Clc1ccccc1C=NC1CCCCC1
inactive: [1] -5.1% | [2] -12.2% | [3] -0.3% | [4] -1.15% | [5] -5.85% | [6] -3.1%

C=CC12COC(=O)CC1CCC(=O)C2 (stereo not given)
inactive: [1] 4.75% | [2] -10.2% | [3] -14.2% | [4] -19.4% | [5] 13.4% | [6] -5.4%

CCOC(=O)c1cn(CC)c2cc(-n3cccc3)c(F)cc2c1=O
inactive: [1] 46.6% | [2] 27.6% | [3] 48.1% | [4] 39.5% | [5] 27% | [6] 49.9%

CCOc1ccc(C(=O)OC)cc1
inactive: [1] 31.1% | [2] -3.45% | [3] 31% | [4] 16.8% | [5] 38.8% | [6] 23.7%

O=C(CC1(O)CCCCC1)Nc1ccccc1
inactive: [1] 1.9% | [2] -8.45% | [3] -8.4% | [4] -54.6% | [5] 4.6% | [6] -13.1%

COC1(OC)c2no[n+]([O-])c2CCC1O (stereo not given)
inactive: [1] -6.6% | [2] -17.4% | [3] -24.1% | [4] 10% | [5] 4% | [6] -4.45%

CCNC(=O)C(CC)(CO)CO
inactive: [1] -16.4% | [2] -3.4% | [3] -3.95% | [4] 6.2% | [5] 0.65% | [6] 4.5%

COc1ccc(N)cc1CO
inactive: [1] 8.85% | [2] -9.85% | [3] -15.3% | [4] -17.1% | [5] -12.3% | [6] 12.7%

CC1(C)C[C@@H]2C1CCC1(C)CC2(O)CC[C@H]1O (stereo not given in full)
inactive: [1] -23.6% | [2] -35% | [3] -24.8% | [4] 14.4% | [5] 2.3% | [6] -17.9%

COC(=O)CCC(=O)Nc1ccccc1C(F)(F)F
inactive: [1] -8.55% | [2] 5.3% | [3] 7.65% | [4] 3.2% | [5] 8.45% | [6] 1%

CC(C)CC(O)C(CC(=O)Nc1ccccc1)S(=O)(=O)c1ccccc1 (stereo not given)
inactive: [1] -21.9% | [2] -16.4% | [3] -6.3% | [4] -28.6% | [5] -15.1% | [6] -11.8%

CC1=C(C(=O)NCc2ccccc2)C(c2ccccc2C)C(C(=O)NCc2ccccc2)=C(C)N1
inactive: [1] 52.1% | [2] 26% | [3] 31.6% | [4] -10.9% | [5] 36% | [6] 25.4%

CC(=O)Nc1ccc(N=C2c3ccccc3-c3ccc([N+](=O)[O-])cc32)cc1
inactive: [1] -6.1% | [2] -10.8% | [3] 11.2% | [4] -11.7% | [5] -5.7% | [6] -13.6%

O=C(CNc1c(Cl)cccc1Cl)NC1C=Cc2ccc(S(=O)(=O)Nc3c(Cl)cccc3Cl)cc2C1=O (stereo not given)
inactive: [1] 36.2% | [2] 12.9% | [3] 49% | [4] 5.35% | [5] 19% | [6] 22%

C=C(C)CCCC(C)C(O)C=O (stereo not given)
inactive: [1] -8.85% | [2] 1.15% | [3] 1.55% | [4] 1.75% | [5] -5.35% | [6] -12.7%

CC[N+](C)(CCO)C(Cc1ccccc1)c1ccccc1 (stereo not given)
inactive: [1] 8.5% | [2] -3.5% | [3] -0.1% | [4] -16.1% | [5] 19.5% | [6] -1.7%

CC(=O)NC1C(O)C(O)C(CO)OC1n1nc(SCc2ccccc2)c(=O)[nH]c1=O (stereo not given)
inactive: [1] 3.9% | [2] 11.9% | [3] -12.9% | [4] -5.65% | [5] -24.4% | [6] -36.5%

OCCCCCCOc1ccc(-c2cc(-c3ccccn3)nc(-c3ccccn3)c2)cc1
active: [5] 70.5%
inactive: [1] 52% | [2] 67.5% | [3] 68.9% | [4] 64.9% | [6] 65.5%

Cc1cc(O)oc(=O)c1
inactive: [1] -7.7% | [2] -15.1% | [3] -7.2% | [4] -44.4% | [5] 1.85% | [6] -4.85%

CC1OC(c2ccccc2)=CC(OCc2ccccc2)[C@H]1OCc1ccccc1 (stereo not given in full)
inactive: [1] -18.9% | [2] -23.6% | [3] -19% | [4] -50.8% | [5] -33% | [6] 2.95%

Cc1cn(C2CC(O)C(CO)O2)c(=O)nc1N1CCCCCCC1 (stereo not given)
inactive: [1] -6.85% | [2] -4.8% | [3] -11.3% | [4] -12.3% | [5] 4.85% | [6] 0.3%

CC/C=N/NC(=O)OCC
inactive: [1] -9.8% | [2] -4.85% | [3] -13.9% | [4] 1.1% | [5] -3.3% | [6] -6.85%

C#CCN(N=O)C(=O)NC(CCCCNC(=O)OCc1ccccc1)C(=O)OCc1ccccc1 (stereo not given)
inactive: [1] -8.65% | [2] -25.4% | [3] -7.75% | [4] -2.35% | [5] 14.2% | [6] 0.6%

COc1cc(C=O)cc(OC)c1
inactive: [1] -19.3% | [2] -49.3% | [3] -20.4% | [4] 12.4% | [5] -51% | [6] -2.25%

NS(=O)(=O)c1ncc(C(=O)N2CCN(Cc3ccccc3)CC2)[nH]1
inactive: [1] -6.15% | [2] -7.75% | [3] 7.2% | [4] -11.7% | [5] 1.05% | [6] 6.95%

COc1cc(NCc2c(O)ccc3ccccc23)c2ncccc2c1
inactive: [1] 46.1% | [2] 28.1% | [3] 13.1% | [4] -11.2% | [5] 7.75% | [6] 62.8%

O=C(c1ccccc1CO)N1CCCCC1
inactive: [1] 10.8% | [2] 2.2% | [3] -1.55% | [4] -69% | [5] -9.2% | [6] -20.4%

Nc1nn(CC(O)CO)c(=O)s1 (stereo not given)
inactive: [1] 4.85% | [2] 15.7% | [3] 2.4% | [4] 11.8% | [5] 8.1% | [6] 8%

CNC(=S)Nc1ccccc1
inactive: [1] -21.3% | [2] -33.8% | [3] 3.55% | [4] -8.15% | [5] -5.35% | [6] 18.8%

O=c1cnc2c(ccc3ccccc32)[nH]1
inactive: [1] -2.7% | [2] -20.8% | [3] -16.1% | [4] 6.55% | [5] 8.4% | [6] -5.95%
